According to PubChem BioAssay (NCI):
Compounds without any hit were thinned out: in the full panel of roughly 83,000, 20% have a hit.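 Note: values are percent growth. 100 is the growth of untreated cells, values between 100 and 0 indicate rising inhibition; between -100 and 0 indicates cell death.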 The source made the active and inactive calls. The calls were made as follows: active = growth percent below 10; inactive = the rest.

What was measured:
Test in all cases: NCI-60 one-dose screen, 48 h (100 = growth as untreated, 0 = no growth, -100 = all killed)
Settings in all cases: 10 µM unless noted
SR leukemia = system: SR leukemia
RPMI-8226 leukemia = system: RPMI-8226 leukemia
OVCAR-8 ovarian = system: OVCAR-8 ovarian
OVCAR-5 ovarian = system: OVCAR-5 ovarian
OVCAR-4 ovarian = system: OVCAR-4 ovarian
SK-OV-3 ovarian = system: SK-OV-3 ovarian
IGROV1 ovarian = system: IGROV1 ovarian
OVCAR-3 ovarian = system: OVCAR-3 ovarian
HS 578T breast = system: HS 578T breast
NCI/ADR-RES ovarian = system: NCI/ADR-RES ovarian
T-47D breast = system: T-47D breast
BT-549 breast = system: BT-549 breast
MDA-MB-435 melanoma = system: MDA-MB-435 melanoma
SW-620 colon = system: SW-620 colon
MCF7 breast = system: MCF7 breast
HCT-116 colon = system: HCT-116 colon
KM12 colon = system: KM12 colon

Measured: growth

Cc1ccc2c(n1)C(=O)c1[nH]c3ccccc3c1C2=O
active: OVCAR-3 ovarian -5.11% | MDA-MB-435 melanoma -87.6%
inactive: SR leukemia 39.8% | RPMI-8226 leukemia 46.9% | OVCAR-8 ovarian 53% | OVCAR-5 ovarian 67.9% | OVCAR-4 ovarian 22.2% | SK-OV-3 ovarian 85.6% | IGROV1 ovarian 33.8% | HS 578T breast 69.2% | NCI/ADR-RES ovarian 58.6% | T-47D breast 23.2% | BT-549 breast 58.5% | SW-620 colon 48.3% | MCF7 breast 31.2% | HCT-116 colon 22% | KM12 colon 37%

O=C1c2cccnc2C(=O)c2c1c(C(=O)NCCn1ccnc1)c1ccccn21
inactive: RPMI-8226 leukemia 55.8% | OVCAR-5 ovarian 92.1% | SK-OV-3 ovarian 48.4% | IGROV1 ovarian 26.3% | HS 578T breast 65.6% | NCI/ADR-RES ovarian 75.3% | T-47D breast 24.2% | BT-549 breast 45.8% | SW-620 colon 12.9% | KM12 colon 31.3%
active: SR leukemia 7.94% | OVCAR-8 ovarian 4.37% | OVCAR-4 ovarian -47.6% | OVCAR-3 ovarian 3.37% | MDA-MB-435 melanoma -84.2% | MCF7 breast 0.25% | HCT-116 colon -8.04%

Fc1cc(F)cc(C(c2c[nH]c3ccccc23)c2c[nH]c3ccccc23)c1
active: IGROV1 ovarian -6.52%
inactive: SR leukemia 106% | RPMI-8226 leukemia 95.2% | OVCAR-8 ovarian 102% | OVCAR-5 ovarian 88.8% | OVCAR-4 ovarian 116% | SK-OV-3 ovarian 117% | OVCAR-3 ovarian 112% | HS 578T breast 82% | NCI/ADR-RES ovarian 92.2% | T-47D breast 97% | BT-549 breast 135% | MDA-MB-435 melanoma 103% | SW-620 colon 93% | MCF7 breast 110% | HCT-116 colon 89.8% | KM12 colon 97.5%

CCOC(=O)c1nc(Nc2ccc(NC(=O)Nc3ccc(F)cc3)cc2)c2ccccc2n1
inactive: SR leukemia 90.2% | RPMI-8226 leukemia 109% | OVCAR-8 ovarian 106% | OVCAR-5 ovarian 108% | OVCAR-4 ovarian 114% | SK-OV-3 ovarian 100% | IGROV1 ovarian 102% | OVCAR-3 ovarian 102% | HS 578T breast 99.9% | NCI/ADR-RES ovarian 92.7% | T-47D breast 99.2% | BT-549 breast 106% | MDA-MB-435 melanoma 101% | SW-620 colon 96.9% | MCF7 breast 96.5% | HCT-116 colon 101% | KM12 colon 102%

Nc1ncnc2c1N=C(c1ccc(Cl)cc1)CC(c1ccc3c(c1)OCO3)N2 (centres undefined)
inactive: SR leukemia 77.3% | RPMI-8226 leukemia 60.3% | OVCAR-8 ovarian 91.7% | OVCAR-5 ovarian 85.6% | OVCAR-4 ovarian 98.6% | SK-OV-3 ovarian 21% | IGROV1 ovarian 46% | OVCAR-3 ovarian 85.5% | HS 578T breast 93.8% | NCI/ADR-RES ovarian 98.2% | T-47D breast 93.8% | BT-549 breast 95.5% | MDA-MB-435 melanoma 101% | SW-620 colon 100% | MCF7 breast 81.2% | HCT-116 colon 83.7% | KM12 colon 103%

CO[C@H]1/C=C(/C)CCC[C@H](C)[C@H](O)[C@@H](C)C(=O)C(C)(C)[C@@H](O)CC(=O)O[C@@H]1/C(C)=C/c1csc(C)n1
inactive: SR leukemia 19.6% | RPMI-8226 leukemia 14.2% | OVCAR-8 ovarian 26.7% | OVCAR-5 ovarian 34.6% | OVCAR-4 ovarian 63.7% | IGROV1 ovarian 12.8% | T-47D breast 42.3% | BT-549 breast 32.3% | SW-620 colon 33.8% | MCF7 breast 20.4%
active: SK-OV-3 ovarian 5.27% | OVCAR-3 ovarian -49.9% | HS 578T breast -21.3% | NCI/ADR-RES ovarian -36.7% | MDA-MB-435 melanoma -34.8% | HCT-116 colon 9.39% | KM12 colon 5.07%

O=C(Nc1cccc([N+](=O)[O-])c1)c1cc2ccccc2cc1O
inactive: SR leukemia 48.6% | OVCAR-5 ovarian 10.8% | OVCAR-4 ovarian 15.6%
active: RPMI-8226 leukemia -55.3% | OVCAR-8 ovarian 9.47% | SK-OV-3 ovarian -82% | IGROV1 ovarian -2.54% | OVCAR-3 ovarian -9.94% | HS 578T breast 6.07% | NCI/ADR-RES ovarian -10.6% | T-47D breast 3.67% | BT-549 breast -7.42% | MDA-MB-435 melanoma -1.29% | SW-620 colon 6.15% | MCF7 breast -4.92% | HCT-116 colon 7.4% | KM12 colon -10.3%

CN(CCOc1ccc(C#N)cc1)CCOc1ccc(C#N)cc1
inactive: SR leukemia 49.6% | OVCAR-8 ovarian 93.5% | OVCAR-5 ovarian 79% | OVCAR-4 ovarian 75% | SK-OV-3 ovarian 46.8% | IGROV1 ovarian 61.1% | OVCAR-3 ovarian 97.6% | HS 578T breast 49.2% | NCI/ADR-RES ovarian 67.1% | T-47D breast 79.9% | BT-549 breast 91.3% | MDA-MB-435 melanoma 86.3% | SW-620 colon 57.8% | MCF7 breast 211% | HCT-116 colon 66.2% | KM12 colon 71.4%
active: RPMI-8226 leukemia 7.02%

CC[C@@H](C(=O)[C@@H](C)[C@@H](O)[C@H](C)[C@@H]1O[C@@H]([C@@H](CC)C(=O)NCCc2ccc(F)cc2)CC[C@@H]1C)C1O[C@]2(C=CC(=O)[C@]3(CC[C@@](C)([C@H]4CC[C@](O)(CC)[C@H](C)O4)O3)O2)[C@H](C)C[C@@H]1C (some centres undefined)
active: RPMI-8226 leukemia 7.59% | OVCAR-4 ovarian -2.57%
inactive: SR leukemia 41.9% | OVCAR-8 ovarian 32.2% | OVCAR-5 ovarian 67.7% | SK-OV-3 ovarian 44.7% | IGROV1 ovarian 26.3% | OVCAR-3 ovarian 10.5% | HS 578T breast 48.1% | NCI/ADR-RES ovarian 29.6% | T-47D breast 15% | BT-549 breast 54.1% | MDA-MB-435 melanoma 39.3% | SW-620 colon 40.4% | MCF7 breast 18.4% | HCT-116 colon 16.9% | KM12 colon 42.6%

COc1ccc2c3c([nH]c2c1)C(=O)c1nc(C)ccc1C3=O
active: OVCAR-3 ovarian -13.9% | MDA-MB-435 melanoma -76.2%
inactive: SR leukemia 37.4% | RPMI-8226 leukemia 45.4% | OVCAR-8 ovarian 48.5% | OVCAR-5 ovarian 85% | OVCAR-4 ovarian 25.7% | SK-OV-3 ovarian 76.3% | IGROV1 ovarian 28.8% | HS 578T breast 84.9% | NCI/ADR-RES ovarian 44.3% | T-47D breast 48.5% | BT-549 breast 71.7% | SW-620 colon 42.8% | MCF7 breast 41% | HCT-116 colon 30.3% | KM12 colon 36.6%

C1=CN2CC(c3ccccc3)=NNC2c2ccccc21 (centres undefined)
inactive: SR leukemia 97% | RPMI-8226 leukemia 69.8% | OVCAR-8 ovarian 92% | OVCAR-5 ovarian 106% | OVCAR-4 ovarian 83% | SK-OV-3 ovarian 92.2% | IGROV1 ovarian 22.8% | OVCAR-3 ovarian 81.5% | HS 578T breast 86.7% | NCI/ADR-RES ovarian 80.6% | T-47D breast 88.7% | BT-549 breast 61.7% | MDA-MB-435 melanoma 96.5% | SW-620 colon 96.7% | MCF7 breast 67.3% | HCT-116 colon 85.6% | KM12 colon 99.4%

CCn1c(SCC(=O)c2ccc(Br)cc2)nnc1-c1ccncc1
inactive: SR leukemia 98.3% | RPMI-8226 leukemia 103% | OVCAR-8 ovarian 109% | OVCAR-5 ovarian 108% | OVCAR-4 ovarian 101% | SK-OV-3 ovarian 118% | IGROV1 ovarian 115% | OVCAR-3 ovarian 106% | HS 578T breast 105% | NCI/ADR-RES ovarian 107% | T-47D breast 105% | BT-549 breast 116% | MDA-MB-435 melanoma 102% | SW-620 colon 102% | MCF7 breast 92.6% | HCT-116 colon 105% | KM12 colon 106%

CCCCC[C@@H]1Cc2cc(O)c(C(=O)O)c3c2[C@H](C[C@]2(OC[C@@H](CC(=O)[C@@](C)(CC)C(=O)OC)[C@@H]2C)O3)O1
inactive: SR leukemia 105% | RPMI-8226 leukemia 108% | OVCAR-8 ovarian 99.4% | OVCAR-5 ovarian 111% | OVCAR-4 ovarian 104% | SK-OV-3 ovarian 104% | IGROV1 ovarian 103% | OVCAR-3 ovarian 111% | HS 578T breast 99.8% | NCI/ADR-RES ovarian 113% | T-47D breast 98.5% | BT-549 breast 121% | MDA-MB-435 melanoma 117% | SW-620 colon 111% | MCF7 breast 99.3% | HCT-116 colon 111% | KM12 colon 105%

C=C1C(=O)O[C@H]2[C@H]1CC/C(COC(=O)NCc1ccc(Cn3c(=O)sn(CCI)c3=O)cc1)=C\CC[C@@]1(C)O[C@@H]21
inactive: RPMI-8226 leukemia 29.1% | OVCAR-8 ovarian 89.4% | OVCAR-5 ovarian 82% | OVCAR-4 ovarian 32.1% | SK-OV-3 ovarian 109% | HS 578T breast 94.3% | NCI/ADR-RES ovarian 101% | T-47D breast 27.1% | BT-549 breast 69.8% | MDA-MB-435 melanoma 57.1% | MCF7 breast 24.7% | HCT-116 colon 20% | KM12 colon 91.5%
active: SR leukemia -2.32% | IGROV1 ovarian -75.5% | OVCAR-3 ovarian -55.4% | SW-620 colon -2.89%

CN([O-])c1nc(N(C)[O-])nc(N2CCOCC2)n1.CN([O-])c1nc(N(C)[OH2+])nc(N2CCOCC2)n1.[Fe+3]
active: MDA-MB-435 melanoma -30.5% [100 µM]
inactive: SR leukemia 67.3% [100 µM] | RPMI-8226 leukemia 81% [100 µM] | OVCAR-8 ovarian 85.6% [100 µM] | OVCAR-5 ovarian 110% [100 µM] | OVCAR-4 ovarian 120% [100 µM] | SK-OV-3 ovarian 110% [100 µM] | IGROV1 ovarian 112% [100 µM] | OVCAR-3 ovarian 60% [100 µM] | HS 578T breast 98.2% [100 µM] | NCI/ADR-RES ovarian 104% [100 µM] | T-47D breast 93% [100 µM] | BT-549 breast 85.8% [100 µM] | SW-620 colon 58.3% [100 µM] | MCF7 breast 90.1% [100 µM] | HCT-116 colon 65.8% [100 µM] | KM12 colon 33.6% [100 µM]

COc1ccc2c(c1)c(-c1noc(C(=O)c3cn(C)c4ccc(Br)cc34)n1)cn2C
inactive: SR leukemia 80.5% | RPMI-8226 leukemia 95.4% | OVCAR-8 ovarian 96.1% | OVCAR-5 ovarian 107% | OVCAR-4 ovarian 108% | SK-OV-3 ovarian 99.5% | IGROV1 ovarian 89.2% | OVCAR-3 ovarian 111% | HS 578T breast 94.6% | NCI/ADR-RES ovarian 102% | T-47D breast 90% | BT-549 breast 99.3% | MDA-MB-435 melanoma 114% | SW-620 colon 105% | MCF7 breast 93% | HCT-116 colon 92.4% | KM12 colon 106%

CCOC(=O)CNP(=O)(OC[C@@H](Cc1ccccc1)NC(=O)c1cc2ccccc2s1)Oc1ccccc1 (some centres undefined)
inactive: SR leukemia 23.9% | RPMI-8226 leukemia 79.6% | OVCAR-8 ovarian 89.1% | OVCAR-5 ovarian 95.4% | OVCAR-4 ovarian 88.4% | SK-OV-3 ovarian 91.2% | IGROV1 ovarian 79.9% | OVCAR-3 ovarian 79.9% | HS 578T breast 76.5% | NCI/ADR-RES ovarian 51.4% | T-47D breast 55.3% | BT-549 breast 74.6% | SW-620 colon 47.3% | MCF7 breast 51.2% | HCT-116 colon 71.9% | KM12 colon 42.3%
active: MDA-MB-435 melanoma 8.66%
